From PubChem
In the library only some 4.2% were active in any assay of this set; here they are far more common.
SMARCA2 act: SMARCA2 function activation, primary screen | MG213 cells, MMTV-luciferase reporter, dexamethasone, overnight | activation, % at 9.1 µM | hit rate 1% among 370,000 | AID 652017; in the data active means activation above about 7.8%;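 further: 0% = vehicle wells and 100% = reference activator wells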
ssDAF-12 act: S. stercoralis DAF-12 activation, primary screen | hit rate 1% among 370,000 | activation, % at 6.8 µM | HEK293 ssDAF-12/GRIP1 lit1-tk-luc reporter, luminescence; % of 3 µM dafachronic acid response;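 active means activation above the mean over all tested compounds plus 3 SD, cut at about 0.9% in these data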;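 further: 0% = DMSO-only wells and 100% = 3 µM delta7-dafachronic acid wells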
DAX1 StAR inh: blocks DAX1 repression of SF-1 activated StAR promoter. HEK293T StAR-luciferase reporter, SF-1/DAX-1 repression relief. inhibition, % at 6.8 µM. hit rate 1.1% among 370,000;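 active means inhibition above the mean over all tested compounds plus 3 SD, cut at about 3.6% in these data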;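 further: 0% = DAX-1 cells with DMSO and 100% = cells lacking DAX-1 with DMSO; higher inhibition means more luminescence from relief of DAX-1 repression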
hgDAF12 agonist: agonists of H. glycines DAF-12 nuclear receptor; HEK293 GAL4-hgDAF12 UAS-luciferase reporter, agonist luminescence; normalized to butyrate control; AID 687014; activation, % at 6.8 µM; hit rate 1.8% among 370,000;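 active means activation above a cutoff set at the mean of all screened compounds plus 3 SD, cut at about 10% in these data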;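 further: 0% = DMSO wells and 100% = sodium butyrate wells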
hcDAF-12 act: activators of H. contortus DAF-12 nuclear receptor. HEK293 hcDAF-12 lit1-tk-luc reporter, luminescence; 0% DMSO, 100% Δ7-dafachronic acid. hit rate 1.4% among 370,000. activation, % at 6.8 µM;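 active means activation above the mean of all tested compounds plus 3 SD, cut at about 5.5% in these data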;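 further: 100% = response to 3 µM Δ7-dafachronic acid high control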
Active calls of the source: *; · = not tested or not shown.

SMILES | SMARCA2 act | ssDAF-12 act | DAX1 StAR inh | hgDAF12 agonist | hcDAF-12 act
CC(C)(C)c1ccc(C(=O)NC(=S)Nc2nc3c(s2)CCCC3)cc1 | -3 | -3 | -2 | -14 | -4
Cc1ccc2c(c1)CCCN2C(=O)Nc1ccc2c(c1)OCO2 | 4 | 1.6* | 2 | 12* | 4
c1ccc(CSc2nnc(-c3ccco3)n2Cc2ccco2)cc1 | 4 | -1 | 0 | 1 | 5
CCCNCc1nnc(-c2ccccc2Cl)o1 | -1 | -1 | 0 | 3 | -1
CCCCc1ccc(Nc2ncccc2C#N)cc1 | 3 | 1 | 1 | 8 | 5.8*
O=c1[nH]c(CCl)nc2cc(-c3ccc(F)cc3)sc12 | 3 | 1 | 1 | 8 | 5
O=C1SC(c2ccccc2)=C/C1=C\N1CCCCC1 | -2 | 0 | 1 | 1 | 6.1*
CCOC(=O)c1cc(C(=O)Nc2ccccc2F)nn1C | 5 | 0 | 3 | 13* | 5
CSCC[C@@H](C(=O)O)N1Cc2ccccc2C1=O | 0 | 0 | 0 | -3 | 6.0*
Cc1ccnc(NC(=O)CNC(=O)c2ccco2)c1 | 1 | 0 | 3.8* | 1 | 0
Cc1cc(C)nc(NC(=O)NC(=O)c2ccccc2)n1 | -1 | -1 | -2 | -1 | -2
CC(SCC(=O)O)c1nc2ccccc2[nH]1 (stereo not drawn) | -2 | 1.0* | 0 | 3 | 0
O=C(Nc1ccc(Cl)c(Cl)c1)Nc1ccccc1C(=O)O | 4 | 0 | 4.1* | 2 | 4
Oc1ccc(-c2csc(Nc3ncccn3)n2)cc1O | 0 | 0 | 3 | 10 | 5
Cc1ccc(NC(=O)c2ccc(OCC3CCCO3)cc2)cc1 (stereo not drawn) | -1 | 0 | 3 | 12* | 4
Oc1ccc(-c2nnc(SCc3ccccc3)o2)cc1 | 4 | -1 | 1 | 11* | 5
CC1CCCC(NCC(=O)Nc2ccc(C(N)=O)cc2)C1C (stereo not drawn) | -2 | 1.7* | 1 | 6 | -1
CCCNC(=O)c1cc(-c2ccc3c(c2)OCO3)on1 | 1 | 0 | 3 | 11* | 2
O=P(C1=C(N2CCOCC2)/C(=C\c2ccccc2)CC1)(N1CCOCC1)N1CCOCC1 | 2 | -2 | -1 | 0 | 6.5*
O=S1(=O)C=CCN1Cc1cn(Cc2ccc(Cl)cc2)nn1 | -3 | -1 | 0 | 5 | 0
O=C(N/N=C/C=C\c1ccco1)c1cccs1 | 5 | 1.3* | 0 | 7 | 1
Cn1cccc1/C=N/N1CCN(Cc2ccc(Cl)cc2)CC1 | -1 | -2 | -1 | 0 | -2
O=C(O)c1ccc2c3c(cccc13)C(=O)N(c1ccccc1)C2=O | 1 | 0 | 0 | -3 | 5
O=C(NC(=S)Nc1ccc2c(c1)OCCO2)c1ccco1 | 7 | 0 | 2 | 11* | 4
CCc1cc2c(nc1CC)CCCN2S(=O)(=O)c1c(C)noc1C | -4 | -1 | 0 | 1 | 0
SMILES | SMARCA2 act | ssDAF-12 act | DAX1 StAR inh | hgDAF12 agonist | hcDAF-12 act
COc1ccc(Cn2ccc3ccc(-c4ccc5ccn(C(=O)C6CCCCC6)c5c4)cc32)cc1 | 0 | -1 | -1 | 3 | 0
COc1ccc(-c2nnc(SCC(=O)Nc3ccccc3OC)o2)cc1 | 4 | 0 | 4.3* | 7 | 1
Cc1cccc(C)c1Nc1nnc(SC/C(O)=C(\C#N)c2nc3ccccc3[nH]2)s1 | -4 | 1 | 0 | 0 | 3
O=C(NN1C(=O)c2ccccc2NC1c1ccccn1)c1ccc([N+](=O)[O-])cc1 (stereo not drawn) | -5 | 1.0* | 0 | 1 | -2
O=C(OCCN1CCCC12CCC(c1ccccc1)CC2)c1ccccc1 (stereo not drawn) | 0 | -1 | -2 | -1 | -2
COc1ccc(Nc2cnn(-c3nc4ccccc4s3)c(=O)c2Cl)cc1 | 12* | 0 | 0 | 2 | 0
CCc1ccc(/C=C2\SC(=S)N(CCCC(=O)Nc3ccc(C(=O)O)cc3)C2=O)cc1 | -1 | -1 | -1 | -1 | 6.0*
CC(=O)c1ccccc1NS(=O)(=O)c1c(C)nn(-c2ccccc2)c1C | -3 | -2 | -1 | -1 | 1
CCCn1cc(CCC(=O)Nc2ccc(Oc3cccnc3)cc2)c2ccccc21 | -3 | -2 | 0 | -1 | 1
COc1ccc(NC(=O)CSc2nc(C)cc(=O)[nH]2)cc1OC | -5 | 0 | 0 | 0 | -1
COc1cc2c(NCCCCCCO[N+](=O)[O-])ncnc2c(OC)c1OC | -4 | -1 | -4 | -5 | -2
Cc1ccc(C)c(OCc2cc(C(=O)NC(C)c3cnn(C)c3)no2)c1 (stereo not drawn) | 0 | -1 | -1 | 2 | -2
CCCCC(=O)N/C(N)=N/c1nc2ccccc2o1 | 3 | 0 | 1 | 12* | 1
CCOC(=O)[C@@]12CCCC3=C1N(CCC3)C(=O)[C@H]2CC(=O)N1CCN(C(=O)C2CC2)CC1 | -2 | -1 | 0 | 1 | -3
C[C@@H]1OC(c2ccccc2)N(C)[C@H]2C[C@H]3c4[nH]c5cccc(-c6ccccc6)c5c4CCN3C[C@@H]12 (stereo partly drawn) | -3 | -1 | -1 | 1 | -2
c1ccc(Cn2cnc3ccccc32)cc1 | 2 | -1 | 2 | 13* | 3
Cc1ccc(CNc2ncnc3c2cnn3-c2ccccc2)cc1 | 0 | -2 | 0 | 0 | -1
Cc1ccc(-c2cc(N)n(-c3ccccc3)n2)cc1 | 4 | 0 | 2 | 11* | 3
COc1ccc(C(C(=O)NC(C)(C)C)n2c(=O)c(-c3cc4ccccc4[nH]3)nc3ccccc32)cc1 (stereo not drawn) | -4 | 0 | 0 | 2 | 3
O=[N+]([O-])c1ccc(Cn2ccc3ccc(-c4ccc5ccn(Cc6ccccc6)c5c4)cc32)cc1 | -2 | 0 | -1 | 1 | 0
CCCC1CCC2(CC1)CCC2OC(=S)NCCc1ccc(Cl)cc1 (stereo not drawn) | · | -1 | · | -2 | 0
COC(=O)c1ccc2c(c1)N(C)CCS2 | 1 | -1 | 0 | -3 | -1
COc1ccc([C@H]2Cc3cccc(O)c3C(=O)O2)cc1O | 4 | 0 | -1 | 3 | 3
O=C(NCCO)c1nc2ccccc2s1 | 6 | 1.0* | 0 | 1 | 4
COC(=O)C1=C(C)NC(C)=C(C(=O)OC)C1c1ccc2ccccc2n1 | 1 | 0 | 0 | -1 | 1
